Screening results (PubChem BioAssay)
Pyk2 oligo antag: antagonists of human Pyk2 oligomerization; 99,000 compounds, 0.83% hits; z-score (the deposit names both 25 µM and 10 µM); Q293 cells, Pyk2 FERM NanoBiT luminescence; hits give low values; AID 1347419; Q14289;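 active = Z-score of -3 or lower, scaled per plate to the spread of control and sample wells; inactive = z-score above -3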;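 note: negative z-score means lost luminescence so less FERM oligomerization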
PostGolgi ctrl: inhibits growth of the yeast control strain | efflux-deficient yeast background strain, growth absorbance A615, 16 h | inhibition, % at 10 µM | 98,000 compounds, 5% hits
PostGolgi yeast: growth inhibition of a yeast mutant, post-Golgi transport screen; inhibition, % at 10 µM; AID 739; 98,000 compounds, 0.9% hits; post-Golgi transport phenotypic cell assay;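 note: yeast cells grown in 1536-well plates; yeast grown about 18 h at 30C before absorbance read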
Cav3 T inh: inhibitors of human Cav3.2 T-type calcium channel. AID 449739. B-score at 10 µM. O95180. Cav3.2-expressing cells, Fluo-4 calcium fluorescence FDSS; hits give low values. 100,000 compounds, 4% hits;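 active = single-dose well whose peak fluorescence ratio is a statistical outlier from its plate by either plate-standardised score or position-corrected B-score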
Active calls of the source: *; . = no result given. Most compounds without a hit are left out; they make up all but 8% or so of the library. Cut-off read from the data, not from the text of the source, unless noted: active = inhibition above about 30%; inactive = the rest.

SMILES	Pyk2 oligo antag	PostGolgi ctrl	PostGolgi yeast	Cav3 T inh
C=CCOc1ccc(/C(O)=C2/C(=O)C(=O)N(CCCn3ccnc3)C2c2cccs2)cc1 (configuration not stated)	-0.51	9.0	0.0	-0.0185
COc1ccc(OC)c(C(=O)CSc2nnc(-c3ccc(OC)c(OC)c3)o2)c1	.	-6.0	-0.3	0.588
O=C(NC(NNc1ccc([N+](=O)[O-])cc1)(C(F)(F)F)C(F)(F)F)c1ccccc1Cl	0.84	44.2*	0.8	-8.47*
CCOc1ccc(N(C)S(=O)(=O)c2ccc3[nH]cc(C(=O)NCC4CCCO4)c(=O)c3c2)cc1 (configuration not stated)	-1.07	-0.9	-8.9	0.189
COc1ccc(-n2c(Cc3cccn3C)nnc2SCC(=O)Nc2cccc(Cl)c2)cc1	.	10.1	-2.7	-12.7*
CCC(C(=O)NCc1ccccc1OC)n1nc(C)n2c(cc3occc32)c1=O (configuration not stated)	1.79	4.2	-4.5	-0.751
C=C(C)Cn1c(SCC(=O)O)nc2c1c(=O)[nH]c(=O)n2C	.	0.9	0.2	-0.0225
CCSc1nc2c(c(=O)n1Cc1ccccc1)SC(C)C2 (configuration not stated)	-1.4	33.4*	1.4	-1.9
O=C(CCN1C(=O)c2ccccc2C1=O)N1CCN(C(=O)c2ccccc2)CC1	1.39	1.8	4.4	-0.0199
Cc1onc(-c2c(Cl)cccc2Cl)c1C(=O)NCC1CCCO1 (configuration not stated)	0.17	-4.1	0.2	-0.483
CC(C)OC(=O)c1c2nc3ccccc3nc2n2c1[nH]c(=O)c1ccccc12	.	71.1*	33.9*	.
CC(NC(=O)C(CC(=O)OC(C)(C)C)NC(=O)OC(C)(C)C)C(N)=O (configuration not stated)	0.15	2.1	-0.2	-0.138
N#Cc1c(N)c(C#N)c(-c2ccc(O)cc2)c2c1CCCC2	-1.9	33.9*	7.4	-5.61*
COc1ccc2nc(-n3c(O)c(C4=c5ccccc5=NC4=O)[nH]c3=S)sc2c1	-3.17*	.	.	.
CCC(Oc1ccccc1)C(=O)Nc1nnc(C)s1 (configuration not stated)	-1.38	31.0*	11.3	0.093
CCOC(=O)C1CCN(S(=O)(=O)c2c(C)n[nH]c2C)CC1	0.51	2.3	-3.3	0.419
Cn1c(=O)c2c(ncn2CC(=O)Nc2ccc(Cl)cc2Cl)n(C)c1=O	1.9	10.1	-4.7	-0.000356
CN(CC(CC(=O)Nc1nncs1)c1ccccc1)S(=O)(=O)c1ccccc1 (configuration not stated)	.	6.2	5.2	-2.44
Cc1ccc(Cn2c(CN(C)Cc3ccccc3)nc3c2c(=O)n(C)c(=O)n3C)cc1	0.17	37.9*	0.2	-5.23*
S=c1[nH]nc(-c2cc(-c3ccco3)[nH]n2)n1-c1ccccc1Cl	1.11	0.0	4.4	2.19
COc1ccc(C(c2nnnn2CC2CCCO2)N2CCN(c3cccc(C)c3C)CC2)cc1 (configuration not stated)	-2.99	6.7	1.8	-3.74*
CCC(C)(C)n1nnnc1C(c1cc2ccc(OC)cc2[nH]c1=O)N1CCc2ccccc21 (configuration not stated)	0.79	40.2*	-0.8	-3.89*
O=C(c1cc(-c2ccc(Cl)cc2)on1)N1CCOCC1	0.25	26.3	-2.9	1.27
O=C(c1cccc(S(=O)(=O)N2CCCCC2)c1)N1CCN(S(=O)(=O)c2ccc(F)cc2)CC1	1.57	-1.4	-5.6	.
CCC1=C[C@H]2CN(C1)Cc1c([nH]c3ccccc13)[C@@](C(=O)OC)(c1cc3c(cc1OC)N(C)[C@H]1[C@@](O)(C(=O)OC)[C@H](OC(C)=O)[C@]4(CC)C=CCN5CC[C@]31[C@@H]54)C2	.	.	.	-0.661
SMILES	Pyk2 oligo antag	PostGolgi ctrl	PostGolgi yeast	Cav3 T inh
COC(=O)c1[nH]c2cc(OC)ccc2c1NC(=O)CN1CCN(c2cccc(C)c2)C(C)C1 (configuration not stated)	0.55	36.9*	-0.1	-2.83
Oc1ccccc1-c1cc(-c2ccco2)[nH]n1	-0.54	30.4*	1.0	-0.0288
CCOCCCN(C(=O)Cn1nnc2ccccc21)C(C(=O)NCc1ccco1)c1ccncc1 (configuration not stated)	-0.37	3.3	24.4	0.0495
C=CCOC(=O)CSCC(NC(=O)OC(C)(C)C)C(=O)OCC (configuration not stated)	0.65	4.6	7.9	.
Cc1cc(C(F)(F)F)c2c(N)c(C(=O)Nc3cc(C)on3)sc2n1	-0.06	-1.6	8.2	1.2
CCC(C)(C)NC(=O)C(c1ccc(OC)cc1)N(Cc1cccs1)C(=O)CCC(=O)Nc1cc(C)on1 (configuration not stated)	0.15	.	.	-5.5*
Cc1ccc(S(=O)(=O)NC2c3cccc4cccc(c34)C2Sc2nc(C)cc(C)n2)cc1 (configuration not stated)	-0.19	.	.	.
Cc1ccc(-c2nnc(SCC(=O)OC(C)C)n2N)cc1	1.88	-1.7	-2.3	0.711
Cc1ccc(S(=O)(=O)N2CCSC2c2ccco2)cc1 (configuration not stated)	-0.09	-3.6	-4.7	-1.53
CCOC(=O)c1cnn(-c2ccccn2)c1N	-0.31	17.8	-1.0	0.774
Cc1cccc(OCCCCc2c(C)n[nH]c2C)c1C	-0.82	37.5*	8.2	-3.08
CCCCCCOC(=O)C[N+](C)(C)CCOC1CC2CCC1(C)C2(C)C (configuration not stated)	0.5	36.8*	15.9	-0.801
CCc1ccc(NC(=O)CN(c2ccc3c(c2)OCO3)S(=O)(=O)c2c(C)noc2C)cc1	.	29.2	-3.5	-0.159
Cc1sc(NC(=O)CSC2=NCCS2)nc1-c1ccccc1	0.13	5.9	0.0	-4.39*
Cc1cc(NC(=O)CCC(=O)N(c2ccccc2)C(C(=O)NCC2CCCO2)c2cccnc2)no1 (configuration not stated)	2.86	9.4	-3.0	-0.118
COc1cccc(C(=O)Nc2nnc(-c3cccs3)o2)c1	.	38.7*	-8.2	.
CN1CCN(C(=O)C2=C[C@@H](C3CC3)C[C@@H](OCc3ccc(CO)cc3)O2)CC1	.	.	.	0.598
OC(Cn1cncn1)(c1ccccc1)c1ccccc1	0.06	91.1*	102.7*	1.03
NC(=S)NNC(=O)c1ccccc1	1.04	16.6	-0.9	0.634
COc1ccc(-c2noc(CCC(=O)N3CCN(c4cc(C)ccc4C)CC3)n2)cc1	1.29	5.5	-3.5	-6.91*
CCCCn1c(-c2csc3c2CCC(C)C3)n[nH]c1=S (configuration not stated)	-0.61	41.5*	-2.5	-1.57
Cc1ccc(CSc2nc3ccccc3c(=O)n2Cc2ccco2)cc1	-0.65	.	.	-4.56*
N#Cc1cn(CCOc2ccc(F)cc2)c2ccccc12	-2.15	.	.	-2.1
CCOc1ccc(S(=O)(=O)NCc2ccccn2)cc1	2.49	30.1*	-10.9	0.204
Cc1cc(C)cc(Nc2ncc3c(n2)CC(c2ccco2)CC3=O)c1 (configuration not stated)	0.12	1.9	5.0	-3.83
SMILES	Pyk2 oligo antag	PostGolgi ctrl	PostGolgi yeast	Cav3 T inh
O=C(CC1(O)C(=O)Nc2ccccc21)c1ccc(-n2cccc2)cc1 (configuration not stated)	1.11	30.8*	-4.2	-0.00361
CCC(Oc1ccccc1)C(=O)Nc1ccccc1OC (configuration not stated)	-1.19	31.1*	-1.1	-0.464
Cc1cc(C)cc(NC(=S)N2CCC(c3nc4ccccc4s3)CC2)c1	-0.49	11.2	-4.8	-0.199
Cc1cccc(Cn2c(N3CCc4ccccc4C3)nc3c2c(=O)[nH]c(=O)n3C)c1	-0.43	9.9	2.2	0.232
Cc1ccc(C(=O)CSc2nc3cc(S(=O)(=O)N4CCOCC4)ccc3o2)cc1	0.19	38.5*	-7.5	-1.78
CC(C)(C)N1CC(c2nc3ccccc3n2Cc2ccc(Cl)cc2)CC1=O (configuration not stated)	0.3	6.6	3.3	-1.12
COc1ccccc1N1CCN(C(=O)c2cccc(N3C(=O)NC4CC3(C)Oc3ccccc34)c2)CC1 (configuration not stated)	-0.78	5.6	-4.1	-3.92*
